# The list shows a part of the results. The hit rate among all sequences tested is not known here.
# B1: HC2343 (peptide)
# chain: CAEVACHRPSAGNASASA
# B2: HC451 (peptide)
# chain: CACPTDCFRKAGNASASA
# B3: HC571 (peptide)
# chain: CAVVLVGLMAAGNASASA
# B4: HC1607 (peptide)
# chain: CASLHSYSPGAGNASASA
# B5: FS-2327 (peptide)
# chain: CARCRRCVVVAGNASASA
# B6: FS-2840 (peptide)
# chain: CARVKRSVVVAGNASASA
# B7: HC2153 (peptide)
# chain: CARVVTSTWVAGNASASA
# B8: FS-3118 (peptide)
# chain: CARVKKSVEVAGNASASA
# B9: HC1324 (peptide)
# chain: CAPRKKRTVVAGNASASA
# B10: HC415 (peptide)
# chain: CAFTPSPVVVAGNASASA
# B11: DV4 (peptide)
# chain: CARKKRSVVVAGNASASA
# B12: HC2198 (peptide)
# chain: CAEVTTSTWVAGNASASA
# B13: HC874 (peptide)
# chain: CAPTSGDVVVAGNASASA
# B14: HC2230 (peptide)
# chain: CAEVVTSTVVAGNASASA
# B15: HC2370 (peptide)
# chain: CAEVPCHVPSAGNASASA
# B16: HC873 (peptide)
# chain: CAVIPTSGDVAGNASASA
# B17: HC467 (peptide)
# chain: CAYRLWHYPCAGNASASA
# B18: HC86 (peptide)
# chain: CAVVCFSMSYAGNASASA
# B19: HC2284 (peptide)
# chain: CADIEVVTSTAGNASASA
# B20: HC463 (peptide)
# chain: CAPRCLVDYPAGNASASA
# B21: HC1751 (peptide)
# chain: CAMEECSQDLAGNASASA
# B22: HC2567 (peptide)
# chain: CASTPCSAHFAGNASASA
# B23: FS-2196 (peptide)
# chain: CARVKKSPPEAGNASASA
# B24: FS-1871 (peptide)
# chain: CARVKKEWEEAGNASASA
# B25: HC1003 (peptide)
# chain: CARVVLSGKPAGNASASA
# B26: HC678 (peptide)
# chain: CAQTRGLLGCAGNASASA
# B27: HC1247 (peptide)
# chain: CASMLTDPSHAGNASASA
# Target: furin, P09958
# Experiment: furin cleavage Z-score vs untreated control; higher = more cleavage, active = 3.5 or more, inactive = 1 or less, 8 variable residues between constant flanks
# How it was run: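 To give the cleavage Z-score, log read counts were set against furin-free reactions, lowess-adjusted and scaled by median absolute deviation. These counts came from PCR adapter-tagged, sequenced DNA released when purified furin cut 8-mer peptides fused to a cDNA oligonucleotide and held on magnetic beads by their N-terminus. Digests were 0.01 ml, 1:10 enzyme:substrate, in 50 mM HEPES pH 7.5 with CaCl2 and NaCl, for 7.5, 15 or 30 min.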
# Sequence of furin, P09958 (P09958 whole entry): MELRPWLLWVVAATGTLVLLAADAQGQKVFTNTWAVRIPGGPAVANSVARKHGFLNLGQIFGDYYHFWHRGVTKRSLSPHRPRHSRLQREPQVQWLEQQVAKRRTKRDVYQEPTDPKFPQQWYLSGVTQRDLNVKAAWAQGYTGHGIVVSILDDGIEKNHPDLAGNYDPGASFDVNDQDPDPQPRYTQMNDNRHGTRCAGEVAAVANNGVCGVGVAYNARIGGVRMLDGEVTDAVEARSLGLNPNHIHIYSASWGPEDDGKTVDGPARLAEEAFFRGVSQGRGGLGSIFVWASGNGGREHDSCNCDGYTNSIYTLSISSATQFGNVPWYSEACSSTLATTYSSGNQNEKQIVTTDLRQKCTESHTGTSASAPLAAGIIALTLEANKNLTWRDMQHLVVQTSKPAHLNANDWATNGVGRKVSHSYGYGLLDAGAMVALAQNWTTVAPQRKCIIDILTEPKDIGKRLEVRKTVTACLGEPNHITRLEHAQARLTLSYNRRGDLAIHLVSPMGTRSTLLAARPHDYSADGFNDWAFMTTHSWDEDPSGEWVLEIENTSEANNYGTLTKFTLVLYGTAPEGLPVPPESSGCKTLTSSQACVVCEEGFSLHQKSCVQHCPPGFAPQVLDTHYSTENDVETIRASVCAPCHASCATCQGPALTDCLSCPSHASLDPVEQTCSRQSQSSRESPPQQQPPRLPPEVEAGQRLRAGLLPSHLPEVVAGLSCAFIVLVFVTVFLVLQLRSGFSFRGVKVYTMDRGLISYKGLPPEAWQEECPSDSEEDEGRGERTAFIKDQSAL
Sequence,furin cleavage Z-score (7.5 min),furin cleavage Z-score (15 min),furin cleavage Z-score (30 min)
B1,0.99 (inactive),0.762 (inactive),1.27
B2,0.183 (inactive),-0.762 (inactive),-0.961 (inactive)
B3,-0.371 (inactive),0.0646 (inactive),-0.205 (inactive)
B4,-1.22 (inactive),0.427 (inactive),0.0666 (inactive)
B5,-0.669 (inactive),0.654 (inactive),1.36
B6,8.15 (active),9.71 (active),8.81 (active)
B7,1.81,1.03,0.0503 (inactive)
B8,4.33 (active),7.31 (active),8.17 (active)
B9,11.4 (active),13.7 (active),11.3 (active)
B10,-0.406 (inactive),-0.269 (inactive),-0.296 (inactive)
B11,9.41 (active),10.1 (active),9.47 (active)
B12,-0.604 (inactive),0.139 (inactive),-0.711 (inactive)
B13,-0.612 (inactive),0.813 (inactive),-0.497 (inactive)
B14,-0.163 (inactive),-0.129 (inactive),-0.367 (inactive)
B15,-0.196 (inactive),0.881 (inactive),0.0659 (inactive)
B16,-1.48 (inactive),-0.378 (inactive),1.84
B17,0.186 (inactive),0.568 (inactive),0.0366 (inactive)
B18,-0.132 (inactive),1.31,0.28 (inactive)
B19,-0.624 (inactive),-0.333 (inactive),-1.16 (inactive)
B20,0.288 (inactive),-0.558 (inactive),-0.868 (inactive)
B21,-0.0304 (inactive),-0.261 (inactive),0.894 (inactive)
B22,1.04,-0.481 (inactive),1.8
B23,3.38,4.49 (active),5.53 (active)
B24,-0.778 (inactive),-0.527 (inactive),-1.03 (inactive)
B25,-0.899 (inactive),-0.703 (inactive),-0.908 (inactive)
B26,0.117 (inactive),-0.157 (inactive),-0.705 (inactive)
B27,0.787 (inactive),1.14,0.981 (inactive)

# From the supplement of paper PMC3545927
